Data taken from PubChem BioAssay AID1053144 (Broad Institute, 2014).
Screen size: about 3,400 compounds; about 160 (4.7%) were called active.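 The calls were made as follows: active = fitted curve reaches 30% activation at a concentration no higher than the top valid tested dose, luminescence rising; inconclusive = no clear call, values can overlap the other calls; inactive = signal moving opposite to the expected increase, plus the rest.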 Not all results are given here. Results with a measured potency or affinity are listed apart.

Assay: TCF/LEF reporter activation in neural progenitors – cell-based, iPS-derived NPC, luciferase, Wnt3a, cherry-pick, dose response (AID 1053144);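 also: Wnt3a stimulus is conditioned medium from Wnt3a-transfected mouse L cells at 5% in well; 0% = neutral control wells and 100% = CHIR-99021 positive control wells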
Conditions: Wnt3a EC25, 24 h; series mostly up to 26 µM; activation: at the top concentration

activation, inactive:
COc1ccc(-c2cc(-c3ccc(C)cc3)n[nH]2)c(O)c1 3.59%, NS(=O)(=O)c1ccc2nc(NC(=O)Nc3ccccc3F)sc2c1 15.6%, Cc1ccc2[nH]c(-c3cccc(N)c3)cc2c1 10.4%, O=C(/C=C/c1ccc(F)cc1)NCCC1=CCCCC1 5.54%, CC(C)(C)c1ccc(NC(=O)c2ccc(=O)[nH]n2)cc1 6.11%, COc1ccc2cc(-c3ccsc3)ncc2c1 5.78%, O=C1CC(c2ccco2)CC2=C1C=Nc1ccccc1N2 (stereo unspecified) -0.043%, CC1(C)CC(=O)C2=C(C1)Nc1ccccc1NC2c1ccc2c(c1)OCO2 (stereo unspecified) 14.2%, O=C(NCCc1cccs1)c1ccc(Cl)c(Cl)c1 10.3%, COc1ccccc1C1CC(c2cccs2)=Nc2ccccc2S1 (stereo unspecified) -0.562%, COc1ccc2oc(C(=O)Nc3ccc(C)cn3)c(C)c2c1 4.94%, COc1ccc(/C=N/Nc2nc3ccccc3o2)cc1O -6.25%, COc1cc(/C=N/Nc2ccccn2)ccc1O 15.7%, Nc1[nH]n(-c2ccccc2)c(=O)c1N=Nc1ccccc1[N+](=O)[O-] 14.7%, COCCNC(=O)c1ccc2c(Cl)c3c(nc2c1)CCC3 11.6%, CCOC(=O)c1c(C)[nH]c(C(=O)OCC(=O)c2ccccc2)c1C 14.7%, CCOC(=O)c1c(C)[nH]c(C(=O)OCc2ccccc2)c1C 11.5%, CCOC(=O)N1CCC(N2CCCC(C(=O)c3cc(F)ccc3OC)C2)CC1 (stereo unspecified) -0.943%, COc1ccc(N2CCN(c3ccc(NC(=O)/C=C\C(=O)O)cc3)CC2)cc1 0.048%, Cc1ccc(-c2nn(-c3ccccc3)cc2C=O)o1 9.4%, O=C(NCc1cccnc1)C(=O)Nc1nc2ccccc2s1 7.41%, OCC1(CCOc2ccccc2)CCN(Cc2ccccc2C(F)(F)F)CC1 -1.43%, Nc1ccc2nc(NC(=O)C3CCCCC3)sc2c1 13.5%, Cc1cc(/C=N/NC(=O)c2ccccc2F)c(C)n1-c1ccccc1 5.67%, COc1ccc(CN2C(=O)c3cccc4cccc(c34)C2=O)cc1 -0.645%, COc1ccc(N2C(=O)c3ccccc3C2O)cc1 (stereo unspecified) 7.59%, O=C(c1cc2cc(F)ccc2[nH]1)N1CCc2ccccc21 10.3%, Cc1ccnc2ccc(-c3nc4ccccc4o3)cc12 12.7%, Cc1ccc(-c2nc3ccsc3c(=O)o2)cc1 8%, COc1ccc(C2CC(=O)N(C)c3ccccc3S2)cc1OC (stereo unspecified) 17.8%, Clc1cccc(-c2ccc3ncnc(NCc4cccs4)c3c2)c1 8.6%, O=c1cc(-c2ccccc2)oc2ccc(Cl)cc12 8.75%, O=c1cc(-c2ccc3c(c2)OCCO3)oc2ccc(Cl)cc12 5.72%, C/C(=N/NC(=O)c1ccco1)c1ccc(NC(=O)c2ccc(F)cc2)cc1 3.65%, Cc1cccc(-c2nnc(-c3cccc4ccccc34)o2)c1 6.2%, Cc1ccccc1-c1nnc(-c2cccc3ccccc23)o1 7.55%, Nc1ccc(-c2nnc(-c3ccc(N)cc3)o2)cc1 9.86%, Cc1ccc(NC(=O)N2CCC(c3ccccc3)C2)cc1C (stereo unspecified) 18%, O=C(Cc1nc2ccccc2[nH]c1=O)c1ccccc1 7.66%, CCc1cc(C(=O)Cc2nc3ccccc3[nH]2)c(O)cc1O 5.81%, CCc1ccc(C(=O)COC(=O)c2ccccc2OC)cc1 15.9%, COc1ccc(-c2nnc(SCC(=O)Nc3cccc(Cl)c3)o2)cc1 5.55%, COc1ccc(-c2nnc(SCC(C)C)o2)cc1 5.72%, Cc1onc(C(=O)Nc2sc3c(c2C#N)CCCC3)c1[N+](=O)[O-] 3.37%, Cc1cc(NC(=O)c2cccc(F)c2)ncc1NC(=O)c1ccco1 5.89%, O=C(/C=C/C=C/c1ccccc1)c1ccco1 19.1%, Cc1ccc(N/C=C/C(=O)c2ccco2)c(O)c1 12.8%, Cc1ccnc(NC(=O)c2cc3cc(F)ccc3s2)c1 5.25%, CC(C)NC(=O)c1cc(-c2cccs2)on1 21.6%, Cc1ccc(NC(=O)c2cc(-c3cccs3)on2)cc1C 9.24%, CCc1cc(CNC(=O)CCc2nnc(CCCc3ccccc3)o2)on1 12%, O=C(NC(=O)c1ccc(F)cc1F)Nc1ccc(Cl)cc1 17.1%, Nc1ccc(O)c2c(=O)cc(-c3ccccc3Cl)oc12 7.45%, CCCOc1ccc(-c2csc3nc[nH]c(=O)c23)cc1 4.45%, COc1ccc2cc(CCNC(=O)c3cccs3)c(=O)[nH]c2c1 9.16%, COc1ccc2[nH]c(-c3ccccc3)cc2c1 6.06%, Cc1ccc(CONC(=O)c2ccc(C)cc2)cc1 8.43%, Nc1ccc(N=Nc2ccccc2)c(N)n1 12.5%, COc1ccc(N=Nc2ccc(N)nc2N)cc1 12.9%, CCOC(=O)C1(Cc2ccccc2)CCCN(C(=O)COc2ccccc2OC)C1 (stereo unspecified) 9.49%, Cn1c(SCc2ccccc2F)nnc1-c1ccccn1 13.6%, Cn1c(SCC(=O)c2ccccc2)nnc1-c1ccccn1 11.4%, Cc1ccc(NC(=O)C(=O)NCCCN2CCCC2=O)cc1 6.01%, COc1ccc2oc(=O)c(-c3nc4ccccc4o3)cc2c1 16.9%, COc1cccc2cc(-c3nc4ccccc4o3)c(=O)oc12 6.12%, N/C(=N\OC(=O)c1cccs1)c1ccc(Cl)cc1 10.6%, O=C(Nc1ccccc1)Nc1nnc(-c2ccccc2)s1 8.64%, COc1ccc(C(C(=O)NC2CCCC2)n2c(C3CCN(C(C)=O)CC3)nc3ccccc32)cc1 (stereo unspecified) 16.6%, c1ccc2c(c1)Cc1cc3ccccc3nc1-2 15.7%, O=C(/C=C/c1ccc(N2CCOCC2)cc1)c1ccccc1 5.79%, O=C(O)c1ccc2c(c1)C(=O)N(c1ccc(C(=O)OCC(=O)c3ccccc3)cc1)C2=O 7.5%, CCC(C)C(=O)Nc1nc2ccc(OC)cc2s1 (stereo unspecified) 11.1%, CC(=O)Nc1nonc1NC(=O)c1ccc(C(C)(C)C)cc1 6.59%, CCCCn1c(CN2CCN(C(=O)OCC)CC2)nc2c1c(=O)n(C)c(=O)n2C 1.14%, Cc1ccc(-c2noc(-c3ccccc3F)n2)cc1 7.61%, Fc1ccccc1-c1nc(-c2ccccc2)no1 4.1%, Cc1ccc(OCc2cc(C(=O)NCC(C)(C)N3CCOCC3)no2)cc1C 13.3%, NC(=O)CSc1nnc(NC(=O)c2ccc3ccccc3c2)s1 8.39%, CC1CCN(C(=O)CSc2nc3ccccc3s2)CC1 7.04%, CC1CCC2(CC1)NC(=O)N(CC(=O)Nc1sc3c(c1C(N)=O)CCC3)C2=O (stereo unspecified) 5.23%, NC(=O)c1c(NC(=O)c2ccccc2)sc2c1CCC2 9.7%
